Source: PubChem BioAssay
Activity calls are given as the source filed them.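 Rule for the calls: active = compounds giving at least 50% inhibition in the cell-based MKP-3 phosphatase rescue imaging test; inactive = the rest.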

Tested on: not listed separately
Assay: Primary imaging screen for DUSP6 inhibitors that restore phospho-Erk in transfected HeLa cells, chemical complementation (AID 609);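 for inhibition: phospho-Erk level distribution per well compared with pooled transfected vehicle control wells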
Details: HeLa MKP-3 transfected, phospho-Erk imaging KS statistic; measured here: nuclear pErk red intensity z-score; at 10 µM; stronger effect = higher value; cells stimulated with TPA for 15 min

SMILES | z-score
Cc1nc(SCC(=O)c2ccccc2)c(C#N)c(-c2ccco2)c1C(=O)NCc1ccco1 | 1.15
CC(=O)C(=[N+]=[N-])C(=O)NCc1ccccc1 | 0.485
CNC(=O)c1ncnnc1N(C)C(=O)NCc1ccccc1 | -1.12
CCCCNC(=O)c1c(N)n(/N=C/c2cccnc2)c2nc3ccccc3nc12 | 0.256
Cc1ccnc(N2CCN(c3c4c(c(C#N)c5nc6ccccc6n35)CCC4)CC2)c1 | 0.491
CC(C)Cc1[nH]c(=O)c(C#N)c2c1CCCC2 | 0.412
CCOC(=O)c1c(C)n(C)c2ccc(OC)c(NC(=O)CN3CCCCC3)c12 | 2.07
CSc1nc(N)nc(SCC(=O)OC(C)C)c1C#N | -1.26
CC(=O)N/C(=N/c1nc(C)cc(C)n1)Nc1ccc(NC(C)=O)cc1 | -1.09
Cc1ccccc1OCC(O)Cn1c(N2CCN(c3ccccc3)CC2)nc2c1c(=O)[nH]c(=O)n2C (stereo not given) | 0.818
CCCOc1ccc(Cc2nn[nH]n2)cc1 | 2.09
CC1CN(C2CCN(C(=O)c3ccccc3Cl)CC2)CC(C)O1 (stereo not given) | -0.453
CCOc1nnnc2c1sc1nc(N3CCOCC3)c3c(c12)CC(C)(C)OC3 | -0.83
CCN(CC)CCNc1nc2c(c(=O)[nH]c(=O)n2C)n1CCOc1ccccc1 | -0.109
NC(=O)CSc1c[nH]c2ccccc12 | -1.28
C=CCn1c(-c2ccccc2)n[nH]c1=S | -0.366
CN1C(=O)N(c2ccccc2)C(Nc2nncs2)C1(C)C (stereo not given) | 0.181
COc1ccc(/C=N/n2cncn2)cc1CSc1ccccn1 | -0.342
COc1cc([C@@H]2[C@H]3CNCC=C3C(C#N)=C(N)C2(C#N)C#N)ccc1OC(C)C | -2.38
Nc1nnc(Cc2ccc(Cl)c(Cl)c2)s1 | -0.983

SMILES | z-score
CCCOc1ccc(/C(O)=C2/C(=O)C(=O)N(CCN3CCOCC3)C2c2ccccc2)cc1 (stereo not given) | 0.743
CC(C)C1Cc2c(C#N)c(N)n(C)c(=S)c2CO1 (stereo not given) | 0.802
CNC(=O)C1CC(=O)N(Cc2ccccc2)C(=Nc2ccc(OC)cc2)S1 (stereo not given) | 1.34
CCCOc1ccc(C2NC(=O)NC2=O)cc1 (stereo not given) | 0.505
COC(=O)c1[nH]c2cc(OC)ccc2c1NC(=O)CCN1CCCC(C)(C)C1 | 0.954
Cc1cc(OCCN2CCOCC2)nc2ccccc12 | -1.2
CC(C)Nc1nc(NC(C)C)nc(N(C)n2cnnc2)n1 | 0.165
COc1ccc(OC)c(C(O)c2coc3ccc(O)c(CN4CCOCC4)c23)c1 (stereo not given) | 0.346
Cc1c([C@H]2[C@@H](CC#N)C2(C)C)c2ccccc2n1C | 0.83
CC1=C(C(=O)Nc2ccccc2)C(c2ccncc2)C(C#N)=C(SCC(=O)NC(C)C)N1 (stereo not given) | 0.309
CCCCCc1ccc(-c2ccc(=O)[nH]n2)cc1 | -1.03
O=C(C1=C(O)C(=O)N(CCN2CCOCC2)C1c1cccnc1)c1cc2ccccc2o1 (stereo not given) | 0.434
CCCCNC(=O)c1cc2n(n1)C(C(F)(F)F)CC(c1ccccc1)N2 (stereo not given) | 0.464
CCCC1C2C(=O)N(c3ccccc3OC)C(=O)C2ON1c1ccccc1 (stereo not given) | 0.149
CCOC(=O)C1=C(C)NC(=O)NC1c1ccc2c(c1)OCO2 (stereo not given) | -0.648
O=C(c1cccc(Cl)c1)N1CCN(C(=O)c2ccccc2F)CC1 | -2.04
Cc1noc(NS(=O)(=O)c2ccc(NC(=O)COc3ccccc3)cc2)c1C | -0.0095
Cc1nc(NCCN)c(C#N)c2c1COC(C)(C)C2 | -0.818
Cn1c(=NCC(O)COc2ccccc2)sc2ccccc21 (stereo not given) | 0.805
COc1ccc(-c2nn3c(C4CCCCC4)nnc3s2)cc1OC | 0.338

Molecular target: Dual specificity protein phosphatase 6 (Homo sapiens) (UniProt Q16828)
Sequence (Q16828 whole entry, looked up): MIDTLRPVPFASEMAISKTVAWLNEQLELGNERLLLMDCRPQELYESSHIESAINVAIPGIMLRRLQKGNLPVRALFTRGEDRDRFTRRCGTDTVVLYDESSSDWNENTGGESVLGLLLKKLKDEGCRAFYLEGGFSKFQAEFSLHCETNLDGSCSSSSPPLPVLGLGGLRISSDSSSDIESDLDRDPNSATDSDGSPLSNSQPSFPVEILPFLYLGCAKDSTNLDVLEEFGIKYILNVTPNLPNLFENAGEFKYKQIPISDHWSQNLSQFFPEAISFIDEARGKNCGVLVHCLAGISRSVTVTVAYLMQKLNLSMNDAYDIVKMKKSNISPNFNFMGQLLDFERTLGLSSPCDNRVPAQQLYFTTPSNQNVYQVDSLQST
Assay: as above
Details: HeLa MKP-3 transfected, phospho-Erk imaging KS statistic; at 10 µM; stronger effect = higher value; cells stimulated with TPA for 15 min

SMILES | inhibition
Cc1nc(SCC(=O)c2ccccc2)c(C#N)c(-c2ccco2)c1C(=O)NCc1ccco1 | 11.4% (inactive)
CC(=O)C(=[N+]=[N-])C(=O)NCc1ccccc1 | 5.95% (inactive)
CNC(=O)c1ncnnc1N(C)C(=O)NCc1ccccc1 | -9.66% (inactive)
CCCCNC(=O)c1c(N)n(/N=C/c2cccnc2)c2nc3ccccc3nc12 | 24.5% (inactive)
Cc1ccnc(N2CCN(c3c4c(c(C#N)c5nc6ccccc6n35)CCC4)CC2)c1 | 15.9% (inactive)
CC(C)Cc1[nH]c(=O)c(C#N)c2c1CCCC2 | 5.65% (inactive)
CCOC(=O)c1c(C)n(C)c2ccc(OC)c(NC(=O)CN3CCCCC3)c12 | -6.59% (inactive)
CSc1nc(N)nc(SCC(=O)OC(C)C)c1C#N | 0.671% (inactive)
CC(=O)N/C(=N/c1nc(C)cc(C)n1)Nc1ccc(NC(C)=O)cc1 | -1.12% (inactive)
Cc1ccccc1OCC(O)Cn1c(N2CCN(c3ccccc3)CC2)nc2c1c(=O)[nH]c(=O)n2C (stereo not given) | 8.76% (inactive)
CCCOc1ccc(Cc2nn[nH]n2)cc1 | -3.95% (inactive)
CC1CN(C2CCN(C(=O)c3ccccc3Cl)CC2)CC(C)O1 (stereo not given) | -5.62% (inactive)
CCOc1nnnc2c1sc1nc(N3CCOCC3)c3c(c12)CC(C)(C)OC3 | -6.86% (inactive)
CCN(CC)CCNc1nc2c(c(=O)[nH]c(=O)n2C)n1CCOc1ccccc1 | 12.3% (inactive)
NC(=O)CSc1c[nH]c2ccccc12 | 17% (inactive)
C=CCn1c(-c2ccccc2)n[nH]c1=S | 4.25% (inactive)
CN1C(=O)N(c2ccccc2)C(Nc2nncs2)C1(C)C (stereo not given) | -2.29% (inactive)
COc1ccc(/C=N/n2cncn2)cc1CSc1ccccn1 | -2.29% (inactive)
COc1cc([C@@H]2[C@H]3CNCC=C3C(C#N)=C(N)C2(C#N)C#N)ccc1OC(C)C | 2.46% (inactive)
Nc1nnc(Cc2ccc(Cl)c(Cl)c2)s1 | -7.86% (inactive)

SMILES | inhibition
CCCOc1ccc(/C(O)=C2/C(=O)C(=O)N(CCN3CCOCC3)C2c2ccccc2)cc1 (stereo not given) | -0.159% (inactive)
CC(C)C1Cc2c(C#N)c(N)n(C)c(=S)c2CO1 (stereo not given) | -8.76% (inactive)
CNC(=O)C1CC(=O)N(Cc2ccccc2)C(=Nc2ccc(OC)cc2)S1 (stereo not given) | -14% (inactive)
CCCOc1ccc(C2NC(=O)NC2=O)cc1 (stereo not given) | -0.159% (inactive)
COC(=O)c1[nH]c2cc(OC)ccc2c1NC(=O)CCN1CCCC(C)(C)C1 | 7.42% (inactive)
Cc1cc(OCCN2CCOCC2)nc2ccccc12 | -10.5% (inactive)
CC(C)Nc1nc(NC(C)C)nc(N(C)n2cnnc2)n1 | 20.8% (inactive)
COc1ccc(OC)c(C(O)c2coc3ccc(O)c(CN4CCOCC4)c23)c1 (stereo not given) | 1.42% (inactive)
Cc1c([C@H]2[C@@H](CC#N)C2(C)C)c2ccccc2n1C | -6.48% (inactive)
CC1=C(C(=O)Nc2ccccc2)C(c2ccncc2)C(C#N)=C(SCC(=O)NC(C)C)N1 (stereo not given) | -1.12% (inactive)
CCCCCc1ccc(-c2ccc(=O)[nH]n2)cc1 | 15.1% (inactive)
O=C(C1=C(O)C(=O)N(CCN2CCOCC2)C1c1cccnc1)c1cc2ccccc2o1 (stereo not given) | 15% (inactive)
CCCCNC(=O)c1cc2n(n1)C(C(F)(F)F)CC(c1ccccc1)N2 (stereo not given) | 1.75% (inactive)
CCCC1C2C(=O)N(c3ccccc3OC)C(=O)C2ON1c1ccccc1 (stereo not given) | 11.3% (inactive)
CCOC(=O)C1=C(C)NC(=O)NC1c1ccc2c(c1)OCO2 (stereo not given) | -13.3% (inactive)
O=C(c1cccc(Cl)c1)N1CCN(C(=O)c2ccccc2F)CC1 | 1.75% (inactive)
Cc1noc(NS(=O)(=O)c2ccc(NC(=O)COc3ccccc3)cc2)c1C | -11.5% (inactive)
Cc1nc(NCCN)c(C#N)c2c1COC(C)(C)C2 | 1.75% (inactive)
Cn1c(=NCC(O)COc2ccccc2)sc2ccccc21 (stereo not given) | -8.95% (inactive)
COc1ccc(-c2nn3c(C4CCCCC4)nnc3s2)cc1OC | -18.6% (inactive)
